# Lassa entry inh – qHTS for Inhibitors of binding or entry into cells for Lassa Virus; Lassa virus pseudotype entry inhibition, cell reporter; Potency, µM (doses to about 37.9 µM), without a hit: top-dose activity change, negative = inhibition, usual class: inhibitors; actives 1.2% (n = 300,000); calls by dose curve; tested in HEK293 cells; note: potency is the fitted concentration of half-maximal effect; nearly all actives have a fitted effect of over 50% in size
# FMDV inh – High Throughput Screening for Foot and Mouth Disease Virus Antivirals | FMDV antiviral cell-based qHTS | Potency, µM (doses to about 57.9 µM), without a hit: at the highest dose activity change, negative = inhibition, most hits filed as inhibitors | actives 1.2% (n = 410,000); calls by dose curve; tested in HEK293T cells; note: read-out not given here; potency is the fitted concentration of half-maximal effect; nearly all actives have a fitted effect of over 45% in size
# MARV entry inh – qHTS for inhibitors of binding or entry into cells for Marburg Virus; Marburg virus pseudotyped entry inhibition, cell reporter; Potency, µM (series often up to 37.8 µM), for the others: top-dose activity change, negative = inhibition, hits mostly inhibitors; actives 1.8% (n = 300,000); AID 540276, 2011; calls by dose curve; tested in HEK293 cells; note: potency is the fitted concentration of half-maximal effect
# HCMV inh – qHTS Assay for inhibitors of the human cytomegalovirus (HCMV); activity change, negative = inhibition, % at 57.5 µM; HFF cells, HCMV-luciferase reporter, 72 h; active compounds read low; AID 1259415, 2018; actives 4.5% (n = 410,000); in the data active = activity change below about -60%; inconclusive = no clear call, values can overlap the other calls; inactive = above about -39%
#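 After 16 h attachment at 37C, HFF cells received test compound and HCMV-luciferase (1 PFU/cell); reporter luminescence read 72 h later, data normalized against buffer-only and known inhibitor Salinomycin.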
# An asterisk follows results filed as active; u = inconclusive; x = not tested or not shown; + = active, no number; [ ] = remark or other dose. The list is not random: actives were taken first. Their share in the collection is about 6.2%. % is set by controls: 0 for no effect and ±100 for the full control effect.
SMILES,Lassa entry inh,FMDV inh,MARV entry inh,HCMV inh
COC(=O)c1cc(=O)c2c(C)nc(C(Cl)(Cl)Cl)nc2[nH]1,-1%,u,28%[46.1 µM],-100*
CCc1ccc(NC(=O)c2ccc(CNS(=O)(=O)c3ccc4c(c3)C(C)(C)C(=O)N4C)cc2)cc1,-17%[46.1 µM],u,x,u
COc1ccc(OC)c(NCc2cccn2-c2nnc(N3CCC(C)CC3)s2)c1,-20%[46.1 µM],23%,x,u
COC(=O)[C@]1(S(=O)(=O)c2ccccc2)CC(=O)N(Cc2ccccc2)[C@@H]1c1ccccc1,x,x,x,-1
CC(C)C[C@@H](NC(=O)OC(C)(C)C)C(=O)N1O[C@]23C=C[C@]14C[C@@H](O)CC[C@]4(C)C2CC[C@]1(C)[C@@H]([C@H](C)/C=C/[C@H](C)C(C)C)CC[C@H]13 (stereo partly specified),x,x,x,4
CCOc1ccc(CN(C(=O)c2oc3cc(C)ccc3c2C)C2CCS(=O)(=O)C2)cc1 (stereo unspecified),13µM*,-20%,u,14
CCC(C(=O)NC1CCCC1)N(Cc1ccccc1Cl)C(=O)c1snc(C(N)=O)c1N (stereo unspecified),x,-8%,u,-6
Cc1nnc(SCC(=O)Nc2nccs2)o1,2%[46.1 µM],19%,31%[46.1 µM],-61*
CC[C@]1(O)CC(O[C@@H]2CC(N(C)C)C(O)C(C)O2)c2c(cc3c(c2O)C(=O)c2c(O)cccc2C3=O)C1C(=O)OC (stereo partly specified),x,-1%,x,x
Cn1c(C(=O)NCc2ccccc2)cc2oc3ccccc3c21,u,41%,2.6µM*,-89*
Cc1ccc(OC(C)C(=O)Nc2ccc(S(=O)(=O)N3CCOCC3)cc2)cc1 (stereo unspecified),-23%,u,-19%,-39
O=C(NN1CCOCC1)c1cc(-c2ccc(Br)cc2)nc2ccccc12,0%,0%,12%,-60*
CN1CCCC(CN(C)C(=O)c2cnn(-c3nccc(-c4ccccc4C(F)(F)F)n3)c2C2CC2)C1 (stereo unspecified),x,-13%,x,x
CCOC(=O)/C=C/C(=O)Nc1cccc([N+](=O)[O-])c1,u,25µM*,u,x
CCOC(=O)c1ccc(Oc2c(C)oc3cc(OS(C)(=O)=O)ccc3c2=O)cc1,5%,0%,u,-77*
Cc1ccc(-c2onc(C)c2C)cc1S(=O)(=O)N1CCOc2ccc(Cl)cc21,-22%[46.1 µM],u,x,-62*
CCCCNC1=CC(=O)C(=O)c2ccccc21,u,35µM*,16µM*,-35
COc1ccccc1OCC(=O)N(Cc1cccs1)C1CCS(=O)(=O)C1 (stereo unspecified),-19%[46.1 µM],3%,-3%[46.1 µM],5
Cc1cc(/C=C2\SC(=O)NC2=O)c(C)n1-c1ccc(N(C)C)cc1,-18%,19%,22%,-30
COC(=O)c1ccc(CN2CCOc3ccc(C(O)c4cccnc4)cc3C2)cc1 (stereo unspecified),x,-26%,x,x
CCOc1cc(CNCc2ccncc2)cc(Br)c1OCc1ccccc1F,u,u,u,-70*
CCOc1ccccc1NC(=O)C(Sc1ccccc1)c1ccccc1 (stereo unspecified),13µM*,-28%,u,-33
CCN(CC)S(=O)(=O)c1cccc(NC(=O)c2cncc(Br)c2)c1,x,-6%,x,-4
COc1ccc2cc(/C=N/NC(=O)c3ccc(CN(c4cccc(Cl)c4Cl)S(C)(=O)=O)cc3)c(Cl)nc2c1,u,u,0.56µM*,37
CCN1CCN(c2ncc(C(=O)Nc3ccccc3C(=O)OC)c3ccccc23)CC1,u,-17%,13µM*,-7
SMILES,Lassa entry inh,FMDV inh,MARV entry inh,HCMV inh
Cc1nc(NC(=O)C2CC2)sc1C(=O)Nc1ccccc1Cl,x,84%,x,-104*
O=C(Nc1ccc(-c2nc3ccccc3o2)cc1)c1ccc2c(c1)OCO2,3%,7%,-8%,-108*
CCc1ccc2[nH]c3nc(N/N=C/c4ccc(O)cc4O)nnc3c2c1,u,-18%,3.5µM*,-76*
CCN(CC)S(=O)(=O)c1ccc(C(=O)NCc2ccc(C)cc2)cc1,18µM*,-3%,-26%[46.1 µM],-2
O=C(CCN1C(=O)C2CCCCC2C1=O)Nc1nc2ccc(F)cc2s1 (stereo unspecified),11µM*,-17%,u,80
O=C(Nc1cccc2ccccc12)c1ccc(F)cc1,x,32%,x,0
Cc1c(Cl)ccc2sc(N3CCN(C(=O)CCS(=O)(=O)c4ccc(F)cc4)CC3)nc12,u,11µM*,x,-70*
C[C@@H]([C@H](O)c1ccc(O)cc1)N1CCC(Cc2ccccc2)CC1,x,-26%,21µM*,x
Cc1cc(C)c(NC(=O)C2CCN(c3nc4ccccc4[nH]3)CC2)c(C)c1,12%[46.1 µM],2%,x,+
Cc1ccc(Cc2c(C)nc3nc(SCC(=O)NC(C)c4ccccc4)nn3c2C)cc1 (stereo unspecified),-3%[46.1 µM],-16%,-3%[46.1 µM],-1
O=C(CCN1C(=O)/C(=C/c2ccccc2F)SC1=S)Nc1cccnc1,10%,-24%,-1%,-27
CCOC(=O)c1cnc2ccccc2c1NCc1ccco1,x,0%,x,u
COc1ccc(C(c2nnnn2-c2c(C)cccc2C)N2CCC(n3c(=O)[nH]c4ccccc43)CC2)cc1 (stereo unspecified),x,u,x,-69*
c1ccc2c(C(c3nnnn3-c3ccc4c(c3)OCCO4)N3CCCCC3)ccnc2c1 (stereo unspecified),x,2%,x,-13
COc1ccc2c(c1)[nH]c1c(=O)n(/N=C/C3C(C)C=C(C)CC3C)c(=O)[nH]c12 (stereo unspecified),-1%,0%,u,-24
COc1ccc(-c2nnc3n2N=C(C)CS3)cc1,-13%,-3%,24%,-29
C[C@@H]1CC[C@H]2C(=O)O[C@@H](Cc3ccccc3)CN2[C@H]1c1ccc(Br)cc1,x,x,7%[14.2 µM],x
Cc1cc(NCCCn2ccnc2)n2nc(C)c(-c3ccccc3)c2n1,3%,25%,-4%,87
COc1ccc(CNC(=O)c2cnn(-c3ccc(C)cc3)c2-n2cccc2)cc1OC,-22%[46.1 µM],u,x,-39
COc1ccc(Cl)cc1NC(=O)C(C)N1CCN(c2ccccn2)CC1 (stereo unspecified),x,u,x,-74*
COc1ccc(NC(=O)c2sc3nc4c(cc3c2N)CN(Cc2ccccc2)CC4)c(OC)c1,-3%[46.1 µM],u,-3%[46.1 µM],-95*
